D3 antag = qHTS of D3 Dopamine Receptor Antagonist: qHTS. hit rate 2.5% among 360,000. AID 652054, 2013. max response, negative = inhibition, %. D3R cells, DiscoveRx beta-arrestin luminescence, antagonist mode; hits give low values; in the data active = max response below about -50%
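Cells expressing the human receptor were seeded at 1500 cells/well, incubated overnight at 37 degrees C in 5% CO2, then exposed to library compounds with dopamine controls for 90 minutes at 37 degrees C before luminescent detection.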
D1 antagonist = Antagonist of Human D 1 Dopamine Receptor: qHTS; D(1A) dopamine receptor (Homo sapiens), P21728; activity change, negative = inhibition, % at 10 µM; HEK293 TREx D1 cells, calcium flux, dopamine EC80; hits give low values; hit rate 3.2% among 360,000; in the data active = activity change below about -30%
Target sequence (P21728 whole entry, looked up): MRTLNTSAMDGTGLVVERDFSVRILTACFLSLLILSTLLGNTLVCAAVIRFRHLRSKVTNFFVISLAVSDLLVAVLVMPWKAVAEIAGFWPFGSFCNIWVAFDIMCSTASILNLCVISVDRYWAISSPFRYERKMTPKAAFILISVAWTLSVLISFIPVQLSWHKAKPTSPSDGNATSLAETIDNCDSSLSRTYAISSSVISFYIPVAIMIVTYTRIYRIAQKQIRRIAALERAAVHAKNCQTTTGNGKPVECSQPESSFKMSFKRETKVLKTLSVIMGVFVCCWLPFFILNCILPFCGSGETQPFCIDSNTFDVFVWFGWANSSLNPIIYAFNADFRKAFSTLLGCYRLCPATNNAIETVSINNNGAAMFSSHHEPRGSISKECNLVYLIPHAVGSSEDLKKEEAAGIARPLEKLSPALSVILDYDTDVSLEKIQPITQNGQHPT
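Compound effects on dopamine-evoked calcium signalling were measured in tetracycline-induced HEK293 Trex D1 cells. Dopamine at EC80 followed a 180 s compound pre-read, and fluorescence was tracked kinetically for 180 s more.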
DRD3 agonist = qHTS of D3 Dopamine Receptor Agonist: qHTS; D(3) dopamine receptor (Homo sapiens), P35462; D3R DiscoveRx beta-arrestin cells, luminescence, 90 min; max activation, %; hit rate 0.58% among 410,000; AID 652048, 2013; in the data active = max activation above about 30%
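Agonist mode: compounds and dopamine controls were applied to plated cells for 90 min at 37 degrees C after an overnight attachment at 1500 cells/well. Luminescent read-out followed 30 - 60 minutes at room temperature with DiscoveRx detection reagent.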
D1 potentiator = Potentiators of Human D1 Dopamine Receptor: qHTS; HEK293 TREx D1 cells, calcium flux, dopamine EC20 potentiation; potentiation, % at 10 µM; hit rate 0.036% among 360,000; in the data active = potentiation above about 30%
D1 ag = Allosteric Agonists of the Human D1 Dopamine Receptor: qHTS; AID 504660, 2011; activation, % at 2 µM; hit rate 1% among 360,000; D(1A) dopamine receptor (Homo sapiens), P21728; HEK293 T-REx D1 cells, calcium flux, agonist mode; in the data active = activation above about 30%
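Agonism was scored from calcium flux recorded over 180 s (1 read/s) after pintool compound addition, following a 10-cycle baseline. Cells were inducible force-coupled HEK293 TREx D1, plated overnight at 30 C and loaded with no-wash calcium dye.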
Numbers stand for hits; ! = a repeat was not active. Hits are enriched below; roughly 6% of the tested compounds scored in any of these assays.

`Cc1ccc2c(c1)C1CN(C)CCC1N2C(=O)COc1ccc(N(C)S(=O)(=O)c2cccs2)cc1` (stereo unspecified) gave D3 antag inactive, D1 antagonist -36, DRD3 agonist inactive, D1 potentiator inactive and D1 ag inactive.
`CC(CNC1CCCCC1)OC(=O)c1ccccc1` (stereo unspecified) gave D3 antag -99.6, D1 antagonist inactive, DRD3 agonist inactive, D1 potentiator inactive and D1 ag inactive.
CC(C)NC[C@@H](O)c1ccc(O)c(O)c1 was read as D3 antag inactive, D1 antagonist -32, DRD3 agonist inactive, D1 potentiator inactive and D1 ag inactive.
`Nc1[nH]c(C(=O)c2ccccc2)c(-c2ccncc2)c1C(=O)NCCc1c[nH]c2ccccc12` gave D3 antag inactive and DRD3 agonist inactive.
COc1ccc(-n2c(COc3ccc4ccccc4c3)nnc2SCC(=O)NCc2ccco2)cc1 was read as D3 antag inactive, D1 antagonist inactive, DRD3 agonist inactive, D1 potentiator inactive and D1 ag inactive.
For CCN1CCN(CCNC(=O)C2CCCN(Cc3nc(-c4cccc(Cl)c4)oc3C)C2)CC1 (stereo unspecified) the results were D3 antag inactive, D1 antagonist -39.4, DRD3 agonist inactive, D1 potentiator inactive and D1 ag inactive.
For COc1ccc(-c2nc3c4ccccc4ccn3c2Cc2ccccc2C(F)(F)F)cc1OC the results were D3 antag inactive and DRD3 agonist inactive.
C[C@H]1Cn2cnc(C(=O)Nc3ccc(CNC(=O)OC(C)(C)C)cc3)c2C(=O)N1 was read as D3 antag inactive and DRD3 agonist inactive.
`Cc1ccc(C)c(N(C(=O)c2nsc(Cl)c2Cl)C(C(=O)NC2CCCC2)c2ccc(O)cc2)c1` (stereo unspecified) gave D3 antag -62, D1 antagonist inactive, DRD3 agonist inactive, D1 potentiator inactive and D1 ag inactive.
CC(C)(C)S(=O)(=O)/C(C#N)=C/c1cccn1S(=O)(=O)c1ccccc1 was read as D3 antag inactive and DRD3 agonist inactive.
Screening O=C(CSc1nc2cc(Cl)ccc2s1)NC1CCCc2ccccc21 (stereo unspecified) returned D3 antag inactive, D1 antagonist inactive, DRD3 agonist 33, D1 potentiator inactive and D1 ag inactive.
For CSCc1cc(C(=O)NC2CC2)c(N)s1 the results were D3 antag inactive and DRD3 agonist inactive.
`O=[N+]([O-])c1cccc(-c2csc(N/N=C/c3cccc(O)c3)n2)c1` gave D3 antag inactive, D1 antagonist -43, DRD3 agonist inactive, D1 potentiator inactive and D1 ag inactive.
For CCOc1ccc(CCNC(=O)c2cc(=O)[nH]c3ccc(S(=O)(=O)N4CCCCC4)cc23)cc1OCC the results were D1 antagonist inactive, DRD3 agonist inactive, D1 potentiator inactive and D1 ag inactive.
For COc1ccc(CN2CCN(C(=O)c3ccc(CNS(=O)(=O)c4ccc(C)cc4)cc3)CC2)c(OC)c1OC the results were D3 antag inactive, D1 antagonist -30, DRD3 agonist inactive, D1 potentiator inactive and D1 ag inactive.
Cc1ccc(NC(=O)CC(NC(=O)c2ccccc2Cl)c2ccccc2)nc1 (stereo unspecified) was read as D3 antag inactive, D1 antagonist -30, DRD3 agonist inactive and D1 ag inactive.
For Cc1c(C(=O)NCCO)[n+](=O)c2ccccc2n1[O-] the results were DRD3 agonist inactive.
Screening C/C(=N/Nc1ccnc2cc(Cl)ccc12)c1ccc(N)cc1 returned D3 antag inconclusive, D1 antagonist -42, DRD3 agonist inactive, D1 potentiator inactive and D1 ag inactive.
Screening Cc1ccc2c(C)nc(Nc3nc(CSc4nc5ccccc5s4)cc(=O)[nH]3)nc2c1 returned D3 antag inactive and DRD3 agonist inactive.
`CC(C)(C)c1ccc(C(=O)NCCCNC(=O)c2ccco2)cc1` gave D3 antag inactive, D1 antagonist inactive, DRD3 agonist inactive and D1 ag inactive.
For COC(=O)c1sccc1NC(=O)CSc1ccccc1NS(=O)(=O)c1ccccc1Cl the results were D3 antag inactive, D1 antagonist inactive, DRD3 agonist inactive, D1 potentiator inactive and D1 ag inactive.
Screening O=c1c2c(-c3cccs3)csc2ncn1/N=C/c1ccccn1 returned D3 antag inactive and DRD3 agonist inactive.
For O=C(NC(c1ccccc1)c1ccsc1)C1CCN(Cc2ccccc2)CC1 (stereo unspecified) the results were D3 antag inconclusive and DRD3 agonist inactive.
For CCC(C)Sc1cccc(-c2nc3ccc(C)cn3c2NC2CCCCC2)c1 (stereo unspecified) the results were D3 antag inactive, D1 antagonist inactive, DRD3 agonist 53!, D1 potentiator inactive and D1 ag inactive.
`O=C(/C=C/c1ccc(Cl)cc1)NC(=S)Nc1ccc(CN2CCOCC2)cc1` gave D3 antag -65, D1 antagonist inactive, DRD3 agonist inactive, D1 potentiator inactive and D1 ag inactive.
`COc1ccccc1CCNC(=O)CCc1c(C)c2cc3c(C)coc3cc2oc1=O` gave D1 antagonist inactive, DRD3 agonist inactive, D1 potentiator inactive and D1 ag inactive.
`CSc1nnc(-c2sccc2-n2cccc2)o1` gave D3 antag inactive, D1 antagonist inactive, DRD3 agonist inactive, D1 potentiator inactive and D1 ag inactive.
`Cc1cc(Br)cn2c(Cc3ccccc3)c(-c3ccccc3)nc12` gave D3 antag inactive and DRD3 agonist inactive.
Screening CCc1ccc(CNc2ncnc3onc(-c4ccc(Cl)cc4)c23)cc1 returned D1 antagonist inactive, DRD3 agonist inactive, D1 potentiator inactive and D1 ag inactive.
`CC(=O)c1ccc(NC(=O)c2cc(C)nc3c2c(C)nn3-c2ccc(C)cc2)cc1` gave D1 antagonist inactive, DRD3 agonist inactive, D1 potentiator inactive and D1 ag inactive.
CC(=O)Nc1ccc(S(=O)(=O)N2CCC(c3ccncc3)CC2)cc1 was read as D1 antagonist -37, DRD3 agonist inactive, D1 potentiator inactive and D1 ag inactive.

Screening data deposited in PubChem by National Center for Advancing Translational Sciences (NCATS).
